Sampled rows, rich in hits. Any-hit rate of the full collection: about 31%.
CYP2C9 inhib = inhibitors of human CYP2C9; CYP2C9 Supersomes, luciferin-H conversion, luminescence; AID 777; inhibition, % at 5 µM; P11712; 96,000 tested, 20% active;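 active = blocking of liver enzyme CYP2C9 beyond about 50% at 5 µM, limit read from the data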
CYP2C19 inh = blocks human cytochrome P450 2C19 | AID 778 | 96,000 tested, 21% active | CYP2C19 Supersomes, luciferin-H EGE luminescence, 30 min | inhibition, % at 5 µM;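 active = CYP2C19 inhibition above a set limit at 5 µM in the primary screen, cut at about 50% in these data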;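 note: plate controls were negative control wells for no effect and 2.5 mM tranylcypromine positive control for full effect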
Target sequence (P33261 whole entry, looked up): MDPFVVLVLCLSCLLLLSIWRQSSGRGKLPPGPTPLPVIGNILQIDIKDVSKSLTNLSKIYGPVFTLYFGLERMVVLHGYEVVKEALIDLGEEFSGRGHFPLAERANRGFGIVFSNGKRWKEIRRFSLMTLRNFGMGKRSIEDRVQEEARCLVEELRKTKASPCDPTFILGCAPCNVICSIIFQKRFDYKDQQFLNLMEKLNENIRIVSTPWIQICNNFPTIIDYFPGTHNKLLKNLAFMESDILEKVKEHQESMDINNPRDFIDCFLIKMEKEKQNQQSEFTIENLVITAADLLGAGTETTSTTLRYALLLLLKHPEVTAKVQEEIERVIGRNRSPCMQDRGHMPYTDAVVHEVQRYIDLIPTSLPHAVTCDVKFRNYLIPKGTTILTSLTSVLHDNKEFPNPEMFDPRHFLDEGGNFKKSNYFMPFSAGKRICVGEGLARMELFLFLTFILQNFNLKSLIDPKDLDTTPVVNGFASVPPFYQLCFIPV
CYP2C19 activ = cytochrome P450 2C19 (human) activation. P33261. recombinant CYP2C19, luciferin-H EGE luminescence; active compounds read high; 0 = fully inhibited enzyme, 1 = untreated enzyme. activation factor at 5 µM. 96,000 tested, under 10 active. AID 1025;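 active = activation factor of at least 2 at 5 µM in the primary screen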;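 note: 0 = wells with 2.5 mM tranylcypromine and 1 = vehicle-only wells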
CYP2C9 act = CYP2C9 (human) activation. P11712. recombinant CYP2C9, luciferin-H conversion, luminescence; active compounds read high; factor 1 = untreated enzyme, 0 = blocked. activation factor at 5 µM. 96,000 tested, 1.4% active. AID 1024;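 active = activation factor of 2 or more for CYP2C9 at a 5 µM dose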;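 note: 0 = sulfaphenazole-blocked wells and 1 = vehicle-only wells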
The depositor's hits bear a star.

SMILES	CYP2C9 inhib	CYP2C19 inh	CYP2C19 activ	CYP2C9 act
CCC(NC(=O)Nc1nnc(C(F)(F)F)s1)(C(F)(F)F)C(F)(F)F	71*	15	0.8	0.3
COc1ccc(-c2nnc3sc(-c4ccc(Br)o4)nn23)cc1OC	14	14	0.9	0.9
Cc1ccc(NS(=O)(=O)c2ccc(OCC(=O)NCc3ccco3)cc2)cc1	85*	75*	0.3	0.1
Cc1ccc(-c2nc(Nc3ccccc3)n[nH]2)cc1	27	69*	0.3	0.7
COc1cc(CC(=O)Nc2ccc(S(=O)(=O)N(C)C)cc2)cc(OC)c1OC	44	5	0.9	0.6
COc1ccc(CC(=O)Nc2ccc(S(=O)(=O)N(C)C)cc2)cc1OC	11	0	1	0.9
CCOC(=O)c1[nH]c2ccc(F)cc2c1NC(=O)CN1CCN(C/C=C/c2ccccc2)CC1	59*	52*	0.5	0.4
CC(=O)Nc1cccc(NC(=O)CSc2nc(C)c(C)c(C)c2C#N)c1	19	67*	0.3	0.8
CCc1ccc(C2CC(c3ccc(F)cc3)Nc3nc(N)nn32)cc1 (stereo not given)	3	51*	0.5	1
Cc1ccc(C2C(C(=O)c3sc(C)nc3C)=C(O)C(=O)N2CCCN(C)C)o1 (stereo not given)	-7	-15	1.1	1.1
CSC1=C(C#N)C(c2ccc(C)cc2)C2=C(CCCC2=O)N1 (stereo not given)	16	9	0.9	0.8
CCn1c(SCC(N)=O)nc2c1c(=O)n(C)c(=O)n2C	-13	-15	1.2	1.1
Cc1cc(C(=O)CSc2nnc(-c3ccncc3)n2-c2ccccc2)c(C)n1C	34	84*	0.2	0.7
Cc1ccc(N2CC(C(=O)Nc3ccncc3)CC2=O)cc1 (stereo not given)	99*	98*	0	0
O=C(COc1ccc(Br)cc1CO)Nc1ccc(F)cc1	88*	99*	0	0.1
CC(=O)N1c2ccc3ccccc3c2C(C)CC12CCCCC2 (stereo not given)	94*	98*	0	0.1
Clc1ccccc1Sc1cnc2ccccc2n1	4	16	0.8	1
Cc1nnc(NC(=O)C2COc3ccccc3O2)s1 (stereo not given)	86*	45	0.5	0.1
COc1ccc(NC(=S)NC(NC(=O)c2ccc(Cl)cc2Cl)C(Cl)(Cl)Cl)c([N+](=O)[O-])c1 (stereo not given)	98*	96*	0	0
O=C(CCN1C(=O)COc2ccccc21)NCc1ccco1	8	94*	0.1	0.9
CC(Sc1ccccc1)C(=O)Nc1ccccc1C(=O)N1CCOCC1 (stereo not given)	10	12	0.9	0.9
COC(=O)c1ccccc1NC(=O)C1CCCN(c2nnc(-n3cccc3)s2)C1 (stereo not given)	11	26	0.7	0.9
COC(=O)CSc1nsc(SCC(=O)OC)c1C#N	23	54*	0.5	0.8
COc1ccccc1/C=N/n1c(C)nnc1-n1nc(C)cc1C	-6	2	1	1.1
CCSc1nc2c(c(=O)[nH]1)C(C(C)C)C(C#N)=C(N)O2 (stereo not given)	12	-24	1.2	0.9
SMILES	CYP2C9 inhib	CYP2C19 inh	CYP2C19 activ	CYP2C9 act
O=C(NCCN=C1NS(=O)(=O)c2ccccc21)c1ccncc1	51*	0	1	0.5
CCOC(=O)C1CCCN(C(=O)c2cc3c(=O)n(C)c4ccccc4c3n2C)C1 (stereo not given)	-19	3	1	1.2
CCCCc1nc(N2CCOCC2)c(C#N)c2c1COC(C)(C)C2	73*	87*	0.1	0.3
CS(=O)(=O)N1CC(C(=O)NC2CC2)Oc2ccc(Cl)cc21 (stereo not given)	29	46	0.5	0.7
CCOc1ccc(C(=O)Nc2ccc3c(c2)OCCO3)cc1OC	7	69*	0.3	0.9
CCOC(=O)c1cc2c(ccn2C)n1CC(=O)N1CCN(c2ccccc2OC)CC1	38	69*	0.3	0.6
CC1CCCCC1NC(=O)Cn1[nH]c(=O)c2ccccc2c1=O (stereo not given)	-6	41	0.6	1.1
CC(=O)Nc1ccc(S(=O)(=O)NC2(C(F)(F)F)C(=O)Nc3c2c(=O)[nH]c(=O)n3C)cc1 (stereo not given)	0	-11	1.1	1
COc1ccc(OCCNS(=O)(=O)c2ccccc2)cc1	82*	86*	0.1	0.2
COc1ccc(-c2nnn(CCC(=O)O)n2)cc1	35	0	1	0.7
Cc1cc2ccccc2cc1CN1CCOCC1	-1	58*	0.4	1
Cc1ccc(NC2=NCC(=O)N2Cc2ccc3c(c2)OCO3)cc1	86*	88*	0.1	0.1
NC(=O)C1CCCN(C(=O)NC2CCCCC2)C1 (stereo not given)	13	-8	1.1	0.9
N#C/C(=C/c1ccc(Sc2nc3ccccc3[nH]2)o1)c1cccc(Br)c1	97*	96*	0	0
COc1c(F)c(F)c(C(=O)Nc2ccccc2N2CCN(C(=O)C(C)C)CC2)c(F)c1F	78*	61*	0.4	0.2
O=C(Nc1cccnc1)c1coc(=O)c2ccccc12	7	6	0.9	0.9
COc1ccc(/C(C)=N\n2cnnc2)cc1	-22	-8	1.1	1.2
CNS(=O)(=O)c1cccc(C(=O)OCC(=O)N2CCc3ccccc3C2)c1	-70	33	0.7	1.7
O=C(Cn1nc(C(F)(F)F)c2c1CCCC2)NCc1ccco1	-107	56*	0.4	2.1*
O=C(CN1C(=O)NC2(CCCCCC2)C1=O)c1ccc2c(c1)OCCO2	41	14	0.9	0.6
Cc1cc(/C(=N/O)C(C)(C)NO)ccc1Cl	6	35	0.6	0.9
COc1ccccc1-c1nnc(SCC(=O)c2ccc(C3CCCCC3)cc2)n1Cc1ccco1	86*	80*	0.2	0.1
O=C(Cn1cc(C(=O)c2ccco2)c2ccccc21)Nc1ccccc1	11	-7	1.1	0.9
CC(=O)NCCOC(=O)Nc1ccncc1	62*	22	0.8	0.4
O=C(CSc1nc(SCC(=O)NCc2ccccc2)n(-c2ccccc2)n1)NCc1ccccc1	83*	66*	0.3	0.2
SMILES	CYP2C9 inhib	CYP2C19 inh	CYP2C19 activ	CYP2C9 act
CC1(C)CC(NC(=O)c2coc(=O)c(Br)c2)CC(C)(C)N1	13	0	1	0.9
Cn1c(N)c(C(=O)c2cc(-c3ccccn3)nc3ccccc23)c(=O)[nH]c1=O	20	9	0.9	0.8
O=C(Cc1cccs1)N1CCCC(c2nc3c(nnn3Cc3ccc(F)cc3)c(=O)[nH]2)C1 (stereo not given)	57*	19	0.8	0.4
COC(=O)CCN(c1ccccc1)S(=O)(=O)c1ccc(OC)cc1	-4	49	0.5	1
Cc1cc(C)n2ncnc2n1	-19	-10	1.1	1.2
Fc1ccc(CNc2ccc(CNc3ncn[nH]3)cc2)cc1	33	64*	0.4	0.7
O=C(/C=C/c1ccccc1Cl)c1cccnc1	13	54*	0.5	0.9
O=C(Nc1cnc2ccccc2c1)C1COc2ccccc2O1 (stereo not given)	54*	90*	0.1	0.5

Screening data: PubChem, Sanford-Burnham Center for Chemical Genomics
